What all share (design): scale not given: direction of the effect not stated beside the values
In experiment [1] the target is Protein translocase subunit SecA (Escherichia coli (strain K12)) (UniProt P10408). As to the kind of experiment: Assay to Identify E. coli SecA ATPase Inhibitors. In kind it is functional. The note with it: 30 µM.
In experiment [2] the target is T1, Ubiquitin-activating enzyme e1, putative (Leishmania donovani (strain BPK282A1)) (UniProt E9BSI1).
T1 sequence (whole entry): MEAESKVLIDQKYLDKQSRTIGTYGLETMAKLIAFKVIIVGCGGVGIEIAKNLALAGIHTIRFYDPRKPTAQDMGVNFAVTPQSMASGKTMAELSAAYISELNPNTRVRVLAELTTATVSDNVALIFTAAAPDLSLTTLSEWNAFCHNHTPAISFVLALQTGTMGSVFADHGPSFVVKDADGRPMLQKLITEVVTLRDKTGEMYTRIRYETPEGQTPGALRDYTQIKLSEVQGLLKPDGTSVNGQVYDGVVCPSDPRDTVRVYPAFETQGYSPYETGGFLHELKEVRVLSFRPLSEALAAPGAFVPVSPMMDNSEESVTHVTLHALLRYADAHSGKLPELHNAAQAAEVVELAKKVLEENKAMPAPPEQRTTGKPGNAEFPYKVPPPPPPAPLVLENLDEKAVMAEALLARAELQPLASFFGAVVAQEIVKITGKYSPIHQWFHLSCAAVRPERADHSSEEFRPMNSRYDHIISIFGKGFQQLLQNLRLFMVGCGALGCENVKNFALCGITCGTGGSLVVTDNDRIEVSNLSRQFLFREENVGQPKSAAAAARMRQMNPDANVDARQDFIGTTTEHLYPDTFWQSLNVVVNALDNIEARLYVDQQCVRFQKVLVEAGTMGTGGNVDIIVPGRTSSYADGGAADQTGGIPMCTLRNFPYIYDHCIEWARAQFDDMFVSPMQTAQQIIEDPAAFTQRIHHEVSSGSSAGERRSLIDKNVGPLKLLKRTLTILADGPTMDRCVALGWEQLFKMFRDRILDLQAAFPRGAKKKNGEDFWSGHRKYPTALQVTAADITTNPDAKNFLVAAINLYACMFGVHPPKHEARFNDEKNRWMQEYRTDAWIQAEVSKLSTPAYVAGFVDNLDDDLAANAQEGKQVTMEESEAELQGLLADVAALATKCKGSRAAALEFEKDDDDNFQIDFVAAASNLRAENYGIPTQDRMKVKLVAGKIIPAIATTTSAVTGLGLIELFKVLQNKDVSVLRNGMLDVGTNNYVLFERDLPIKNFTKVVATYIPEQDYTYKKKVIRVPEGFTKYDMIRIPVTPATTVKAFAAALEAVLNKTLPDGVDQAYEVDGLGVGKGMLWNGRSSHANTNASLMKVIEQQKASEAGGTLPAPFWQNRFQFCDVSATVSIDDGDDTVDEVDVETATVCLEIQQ
Nature of the experiment: Leishmania donovani Ubiquitin Activating Enzyme (LdE1). The note with it: 30 µM. In kind it is functional.

The target in experiment [3] is AMP-activated protein kinase, AMPK (Homo sapiens) (UniProt P54646+O43741+P54619+Q9UGJ0+Q9Y478+Q13131+Q9UGI9). As to the kind of experiment: AMP-dependent Kinase enzyme assay. An in vitro enzyme assay that detects ADP turnover that is directly proportional to AMPK activity. This uses naive AMPK that is activated during the assay with MK-8722. The note with it: 30 µM. In kind it is functional.

Experiment [4] has as its target Sialic acid-binding Ig-like lectin 9 (Homo sapiens) (UniProt Q9Y336). As to the kind of experiment: Hs-Siglec9 ALPHAscreen SOP 20170721. The note with it: 10 µM.
The subject of the next experiment is Trypanosoma cruzi. Nature of the experiment: Trypanosoma cruzi phosphomannomutase and mannose-1-phosphate guanylyltransferase assay. In kind it is functional. The note with it: 10 µM.
Experiment [5] deals with T2, Arginase-2, mitochondrial (Homo sapiens) (UniProt P78540).
T2 sequence (whole entry): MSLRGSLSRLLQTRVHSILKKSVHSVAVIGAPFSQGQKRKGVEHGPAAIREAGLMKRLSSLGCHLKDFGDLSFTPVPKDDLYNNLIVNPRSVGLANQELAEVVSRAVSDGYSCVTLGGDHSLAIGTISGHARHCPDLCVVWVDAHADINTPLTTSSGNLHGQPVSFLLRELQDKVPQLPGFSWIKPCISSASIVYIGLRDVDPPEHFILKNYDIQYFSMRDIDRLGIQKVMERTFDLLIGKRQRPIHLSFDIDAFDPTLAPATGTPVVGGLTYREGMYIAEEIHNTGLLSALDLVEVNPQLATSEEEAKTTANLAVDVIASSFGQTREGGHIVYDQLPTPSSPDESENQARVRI
As to the kind of experiment: in vitro enzyme assay to detect the production of urea directly proportional to the activity of Arginase II. Note: in the data most compounds retested in dose-response had high values. In kind it is functional. The note with it: 33.3 µM.

The target of experiment [6] is T3, Proteasome subunit beta (Trypanosoma cruzi) (UniProt O96673).
T3 sequence (whole entry): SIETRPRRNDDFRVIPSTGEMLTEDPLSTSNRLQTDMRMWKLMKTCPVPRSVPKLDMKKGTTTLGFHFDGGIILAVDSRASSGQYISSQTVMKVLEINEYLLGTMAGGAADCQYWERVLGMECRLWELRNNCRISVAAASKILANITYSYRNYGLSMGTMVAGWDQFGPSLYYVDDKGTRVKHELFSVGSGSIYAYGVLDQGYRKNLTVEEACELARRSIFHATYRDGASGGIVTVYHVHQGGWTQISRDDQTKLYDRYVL
Nature of the experiment: Trypanosoma cruzi proteasome chymotrypsin-like activity (TcProtChymo) assay. Note: in the data most compounds retested in dose-response had high values. In kind it is functional. The note with it: 9.37 µM.

The next experiment is filed under the species Homo sapiens. As to the kind of experiment: To identify inhibition of the IFN signalling (Jak-Stat) pathway via expression of an eGFP reporter gene under the control of an IFN-stimulated response element (ISRE) containing MxA promoter. In kind it is functional. As to conditions: 30 µM. (In general: Reporter assays use an easily measured gene product as a stand-in for the process of interest.)

For experiment [7], the target named is T4, Tyrosyl-tRNA synthetase, putative (Trypanosoma cruzi (strain CL Brener)) (UniProt Q4DSP6).
T4 sequence (whole entry): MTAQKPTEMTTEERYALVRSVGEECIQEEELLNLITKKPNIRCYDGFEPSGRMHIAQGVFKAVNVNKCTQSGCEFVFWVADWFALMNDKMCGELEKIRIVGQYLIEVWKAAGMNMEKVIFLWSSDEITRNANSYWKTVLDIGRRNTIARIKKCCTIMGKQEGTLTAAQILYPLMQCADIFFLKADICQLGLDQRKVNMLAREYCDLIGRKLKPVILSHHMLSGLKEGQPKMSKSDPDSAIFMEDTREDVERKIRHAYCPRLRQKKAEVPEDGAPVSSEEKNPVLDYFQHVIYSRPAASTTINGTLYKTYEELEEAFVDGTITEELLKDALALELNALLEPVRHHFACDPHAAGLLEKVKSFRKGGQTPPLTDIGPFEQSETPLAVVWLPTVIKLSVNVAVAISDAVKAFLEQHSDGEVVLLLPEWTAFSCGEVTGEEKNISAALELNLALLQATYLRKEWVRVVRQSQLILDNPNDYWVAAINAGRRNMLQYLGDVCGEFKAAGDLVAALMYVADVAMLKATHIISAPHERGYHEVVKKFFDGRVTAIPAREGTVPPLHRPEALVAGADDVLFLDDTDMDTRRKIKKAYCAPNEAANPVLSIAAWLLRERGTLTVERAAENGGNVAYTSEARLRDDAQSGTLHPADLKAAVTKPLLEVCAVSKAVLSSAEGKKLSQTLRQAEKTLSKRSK
Nature of the experiment: Trypanosoma cruzi tyrosyl tRNA synthetase (TcYRS) _High Tyrosine SOP. Note: in the data most compounds retested in dose-response had high values. The note with it: 30 µM. In kind it is functional.

The target of experiment [8] is T4, Tyrosyl-tRNA synthetase, putative (Trypanosoma cruzi (strain CL Brener)). Nature of the experiment: Trypanosoma cruzi tyrosyl tRNA synthetase (TcYRS) SOP. In kind it is functional. As to conditions: 30 µM.
In experiment [9] the target is Chromo domain-containing protein 1 (Saccharomyces cerevisiae (strain ATCC 204508 / S288c) (Baker's yeast)) (UniProt P32657). Nature of the experiment: ScCHD-1 Enzyme Inhibition Assay. Note: in the data most compounds retested in dose-response had high values. In kind it is functional. The note with it: 30 µM.
Chain of Chromo domain-containing protein 1 (Saccharomyces cerevisiae (strain ATCC 204508 / S288c) (Baker's yeast)) (P32657 whole entry, the tested form may be a part): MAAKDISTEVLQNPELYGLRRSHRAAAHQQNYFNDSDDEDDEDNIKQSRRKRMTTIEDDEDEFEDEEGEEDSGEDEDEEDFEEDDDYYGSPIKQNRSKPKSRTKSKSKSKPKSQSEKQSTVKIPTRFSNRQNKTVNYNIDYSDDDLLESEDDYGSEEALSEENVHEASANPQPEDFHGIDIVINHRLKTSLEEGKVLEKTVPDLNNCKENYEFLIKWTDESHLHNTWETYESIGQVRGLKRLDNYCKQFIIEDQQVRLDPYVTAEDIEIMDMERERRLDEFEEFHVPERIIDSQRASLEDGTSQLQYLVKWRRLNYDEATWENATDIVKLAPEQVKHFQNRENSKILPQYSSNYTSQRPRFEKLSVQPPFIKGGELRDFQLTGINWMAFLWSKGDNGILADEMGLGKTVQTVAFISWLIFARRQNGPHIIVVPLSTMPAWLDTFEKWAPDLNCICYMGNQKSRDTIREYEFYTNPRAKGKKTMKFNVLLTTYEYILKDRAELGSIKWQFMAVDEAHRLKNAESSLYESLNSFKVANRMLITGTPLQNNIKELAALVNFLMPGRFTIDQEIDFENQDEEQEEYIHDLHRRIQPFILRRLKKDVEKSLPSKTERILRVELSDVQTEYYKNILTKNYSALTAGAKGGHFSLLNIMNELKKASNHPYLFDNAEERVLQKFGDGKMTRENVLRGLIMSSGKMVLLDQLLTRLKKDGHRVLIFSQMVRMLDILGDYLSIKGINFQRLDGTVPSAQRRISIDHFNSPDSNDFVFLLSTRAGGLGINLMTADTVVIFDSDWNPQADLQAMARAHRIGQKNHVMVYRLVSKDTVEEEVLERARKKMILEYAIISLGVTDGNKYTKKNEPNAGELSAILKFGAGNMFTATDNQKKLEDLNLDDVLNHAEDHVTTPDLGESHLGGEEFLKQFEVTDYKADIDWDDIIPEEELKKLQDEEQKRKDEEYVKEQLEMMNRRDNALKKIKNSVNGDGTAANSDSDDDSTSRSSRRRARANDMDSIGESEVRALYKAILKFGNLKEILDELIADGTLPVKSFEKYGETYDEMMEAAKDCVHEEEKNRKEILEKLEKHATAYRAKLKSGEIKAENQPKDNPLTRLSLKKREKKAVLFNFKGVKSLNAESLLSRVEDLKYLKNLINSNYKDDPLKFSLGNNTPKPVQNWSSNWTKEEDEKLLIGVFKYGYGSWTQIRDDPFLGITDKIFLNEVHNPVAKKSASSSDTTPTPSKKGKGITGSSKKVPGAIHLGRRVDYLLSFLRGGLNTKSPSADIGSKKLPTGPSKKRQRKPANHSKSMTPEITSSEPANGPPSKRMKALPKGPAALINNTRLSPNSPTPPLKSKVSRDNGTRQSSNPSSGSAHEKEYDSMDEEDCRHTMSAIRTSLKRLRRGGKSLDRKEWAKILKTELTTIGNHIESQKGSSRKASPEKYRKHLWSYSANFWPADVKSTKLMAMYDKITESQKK

For some of these results: Results with a measured potency or affinity are listed apart.

Chain of Sialic acid-binding Ig-like lectin 9 (Homo sapiens) (Q9Y336 whole entry): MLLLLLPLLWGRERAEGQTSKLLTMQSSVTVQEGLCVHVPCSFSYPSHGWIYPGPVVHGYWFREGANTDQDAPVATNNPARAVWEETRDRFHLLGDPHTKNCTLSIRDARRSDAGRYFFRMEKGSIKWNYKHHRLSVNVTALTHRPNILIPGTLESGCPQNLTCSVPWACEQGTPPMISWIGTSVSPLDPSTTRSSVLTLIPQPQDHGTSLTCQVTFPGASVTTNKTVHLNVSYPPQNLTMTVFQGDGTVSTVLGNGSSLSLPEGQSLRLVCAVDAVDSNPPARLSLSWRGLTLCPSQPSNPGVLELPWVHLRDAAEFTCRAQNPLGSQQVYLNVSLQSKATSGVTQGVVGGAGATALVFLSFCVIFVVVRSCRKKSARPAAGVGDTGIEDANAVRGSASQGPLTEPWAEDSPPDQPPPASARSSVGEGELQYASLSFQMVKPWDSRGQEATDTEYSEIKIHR
Chain of Protein translocase subunit SecA (Escherichia coli (strain K12)) (P10408 whole entry): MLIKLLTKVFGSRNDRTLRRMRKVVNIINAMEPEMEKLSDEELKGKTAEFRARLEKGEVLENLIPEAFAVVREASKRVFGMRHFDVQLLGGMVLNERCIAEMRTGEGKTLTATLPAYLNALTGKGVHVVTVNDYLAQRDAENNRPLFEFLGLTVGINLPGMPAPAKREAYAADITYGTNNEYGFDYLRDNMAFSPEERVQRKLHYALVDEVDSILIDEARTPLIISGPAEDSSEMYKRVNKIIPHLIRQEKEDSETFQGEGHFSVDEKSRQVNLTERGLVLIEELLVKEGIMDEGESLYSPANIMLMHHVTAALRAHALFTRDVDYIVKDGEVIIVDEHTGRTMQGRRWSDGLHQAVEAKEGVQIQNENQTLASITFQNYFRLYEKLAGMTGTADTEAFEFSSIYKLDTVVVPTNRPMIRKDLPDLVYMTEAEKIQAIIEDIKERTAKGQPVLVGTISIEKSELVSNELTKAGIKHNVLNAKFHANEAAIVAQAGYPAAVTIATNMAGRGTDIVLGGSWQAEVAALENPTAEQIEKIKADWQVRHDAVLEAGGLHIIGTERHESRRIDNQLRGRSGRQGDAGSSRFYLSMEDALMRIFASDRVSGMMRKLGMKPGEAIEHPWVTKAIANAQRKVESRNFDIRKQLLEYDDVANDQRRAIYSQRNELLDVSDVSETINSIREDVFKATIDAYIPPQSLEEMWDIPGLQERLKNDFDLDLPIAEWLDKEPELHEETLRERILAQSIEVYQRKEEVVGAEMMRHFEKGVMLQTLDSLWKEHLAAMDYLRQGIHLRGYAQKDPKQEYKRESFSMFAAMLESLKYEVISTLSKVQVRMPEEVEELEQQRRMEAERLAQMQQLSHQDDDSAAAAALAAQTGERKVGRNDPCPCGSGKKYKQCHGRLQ

As to `CCC(=O)N1CCc2nc3cc(OC)c(OC)cc3c(=O)n2CC1`, the Percent Effect is -8.64% in experiment [1]; 9.46% in [2]; -6.48% in experiment [3]; 12.5% in experiment [4]; 5.34% in the experiment on Trypanosoma cruzi; -1.62% in experiment [5]. For the same molecule, the Percent Effect in [6] was 8.58%; in the experiment filed under Homo sapiens, 6.53%; in experiment [7], 2.15%; in [8], 11.7%; in experiment [9], -28.2%.
As to `COc1ccc(Nc2nc3c(C)nn(C)c3c(=O)n2C)c(OC)c1`, the Percent Effect in [1] is -1.13%; in [2] it was 15.6%; in [3] it was -2.05%; in experiment [4], 14.5%; in the experiment with Trypanosoma cruzi, 6.79%; in experiment [5] it was -12.4%. Moreover, the Percent Effect in experiment [6] was 10.3%; in the experiment filed under Homo sapiens, 0.301%; in [7], 8.6%; in experiment [8] it was 18.5%; in experiment [9] it was -5.3%.
On to `Cc1ccc(NC2CCN(C(=O)Cc3csc(C)n3)CC2)nn1`, for which the Percent Effect is -0.935% in experiment [1]; 21.6% in experiment [2]; -5.18% in experiment [3]; -3.82% in experiment [4]; -8.02% in the experiment with Trypanosoma cruzi; 1.2% in [5]. Also, the Percent Effect was 18.6% in experiment [6]; 4.91% in the experiment filed under Homo sapiens; 7.39% in experiment [7]; 16.1% in experiment [8]; -4.45% in experiment [9].
As to `COc1ccc(F)cc1S(=O)(=O)NCC(c1cccn1C)N(C)C` (stereo unspecified), the Percent Effect in experiment [1] was -3.57%; in experiment [2], 8.22%; in [3], -1.87%; in experiment [4], -2.56%; in the experiment with Trypanosoma cruzi, 0.196%; in experiment [5], 3.64%. Further, the Percent Effect in [6] is 11.5%; in the experiment listed under Homo sapiens, 7.4%; in experiment [7], 7.53%; in experiment [8], 20%; in [9] it was -6.57%.
As to `Cc1nn(C)c(C)c1C1CCCN1C(=O)CCc1cscn1` (stereo unspecified), the Percent Effect in experiment [1] was -2.32%; in experiment [2], -5.26%; in [3], -4.9%; in experiment [4], 0.0636%; in the experiment with Trypanosoma cruzi it was 0.467%; in experiment [5] it was 0.36%. Also, the Percent Effect in experiment [6] was 6.18%; in the experiment listed under Homo sapiens, -8.57%; in [7], 1.48%; in experiment [8], 1.24%; in [9], 2.83%.
For the molecule `CCc1nc(C2CCCN2C(=O)CCc2cccs2)no1` (stereo unspecified), the Percent Effect in experiment [1] is -3.51%; in [2] it was -2.7%; in experiment [3], -4.68%; in [4], 4.58%; in the experiment with Trypanosoma cruzi, -3.81%; in experiment [5], 1.29%. Further, the Percent Effect in experiment [6] was -4.49%; in the experiment filed under Homo sapiens it was 3.17%; in experiment [7], -0.99%; in experiment [8] it was -8.54%; in [9], -2.06%.
Take `CN(C(=O)c1ccccn1)c1nc2c(s1)CCc1c-2cnn1C`: the Percent Effect in [1] is -3.06%; in experiment [2], 52.7%; in experiment [3] it was 11%; in experiment [4] it was -2.4%; in the experiment on Trypanosoma cruzi, 4.94%; in [5], -4.41%. The Percent Effect in experiment [6] was 11.5%; in the experiment filed under Homo sapiens it was 16.9%; in [7], -4.3%; in experiment [8], 1.3%; in experiment [9], -15.7%.
On to `Cc1noc(C)c1CN(C)C(=O)c1ccc(NC2CC2)nc1`, for which the Percent Effect in [1] is -1.87%; in experiment [2], 15.8%; in experiment [3], -5.49%; in experiment [4], 6.74%; in the experiment on Trypanosoma cruzi it was 1.59%; in [5] it was 2.88%. Also, the Percent Effect in experiment [6] is 5.84%; in the experiment filed under Homo sapiens, -7.41%; in [7] it was 9.36%; in experiment [8], 18.5%; in [9] it was -4.25%.
For the molecule `Cc1ccc(CC(=O)N2Cc3nccn3CC(Cn3cccn3)C2)cc1` (stereo unspecified), the Percent Effect in [1] is 0.712%; in [2], 8.22%; in [3], -7.73%; in [4], 14.5%; in the experiment with Trypanosoma cruzi, 3.77%; in experiment [5], 2.79%. Moreover, the Percent Effect in [6] was 11.2%; in the experiment filed under Homo sapiens, 17.3%; in experiment [7], 4.17%; in experiment [8] it was 16.1%; in experiment [9] it was -6.87%.
Regarding `Cc1nc(N2CCOCC2)nc2c1CCN(C(=O)NC1CCCC1)CC2`, the Percent Effect in [1] is -0.181%; in experiment [2], 6.67%; in [3], -1.67%; in [4], -6.84%; with Trypanosoma cruzi it was -11%; in experiment [5], -6.16%. Also, the Percent Effect in experiment [6] was 19.2%; in the experiment listed under Homo sapiens, 0.0839%; in [7] it was -2.12%; in experiment [8], 0%; in experiment [9], -10.6%.
Take `CCOc1ccccc1OC1CCN(C(=O)c2nc(=O)[nH][nH]2)CC1`: the Percent Effect is -5.6% in [1]; 18.4% in [2]; -5.81% in experiment [3]; 1.22% in [4]; 10.5% in the experiment with Trypanosoma cruzi; -3.06% in [5]. Moreover, the Percent Effect in [6] was 13.9%; in the experiment filed under Homo sapiens, 18.1%; in experiment [7], 6.37%; in [8], 19.5%; in experiment [9], -9.11%.

These data come from ChEMBL document CHEMBL3988442, “University of Dundee, Small-Polar-MMV Screening Library” (2021).
